Measurements reported in PubChem BioAssay AID1159580 (chemical genetic matrix, 2015).
Where “and” joins values, the source holds several entries; their conditions need not be identical. Equal entries are not always repeated. Hit rate of the full screen: of about 5,500 compounds, about 2,000 (36%) were called active. Roughly 18% stayed inconclusive and do not appear here. Cut-off read from the data, not from the text of the source: active = normalized growth mostly below about 0.91 (no sharp cut-off); inconclusive = no clear call, values can overlap the other calls; inactive = mostly above about 0.92. This is one part of the list.

Assay: chemical genetic growth profiling, strain panel (AID 1159580);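 note: tested at 20 µM; growth read once vehicle control cultures reached saturation at 30 °C; 1 = growth at the plate median or of vehicle wells; lower values mean less growth of the strain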
Settings: S. cerevisiae deletion strains, growth OD

Measured: normalized growth

CNc1ccccc1C(=O)N1CCc2c([nH]c3ccccc23)C1=O
inactive: locus YAL021C, strain ccr4, active compounds read low 0.962 | locus YAL026C, strain drs2, active compounds read low 1 | locus YAL030W, strain snc1, active compounds read low 0.995 | locus YBL061C, strain skt5, active compounds read low 1 | locus YBR009C, strain hhf1, active compounds read low 0.981 | locus YBR021W, strain FUR4, active compounds read low 0.954 | locus YBR023C, strain chs3, active compounds read low 1 | locus YBR171W, strain sec66, active compounds read low 0.991 | locus YBR229C, strain ROT2, active compounds read low 1.01 | locus YBR231C, strain swc5, active compounds read low 0.996 | locus YBR279W, strain paf1, active compounds read low 0.992 | locus YCL011C, strain gbp2, active compounds read low 0.983 | locus YCL016C, strain dcc1, active compounds read low 0.981 | locus YCL029C, strain bik1, active compounds read low 0.996 | locus YCL069W, strain vba3, active compounds read low 0.987 | locus YCR088W, strain abp1, active compounds read low 1 | locus YDL005C, strain med2, active compounds read low 0.997 | locus YDL035C, strain GPR1, active compounds read low 0.995 | locus YDL040C, strain nat1, active compounds read low 0.99 | locus YDL074C, strain BRE1, active compounds read low 0.976 | locus YDL101C, strain DUN1, active compounds read low 1.02 | locus YDL185W, strain tfp1, active compounds read low 0.996 | locus YDL192W, strain arf1, active compounds read low 0.975 | locus YDR001C, strain nth1, active compounds read low 0.98 | locus YDR069C, strain doa4, active compounds read low 0.966 | locus YDR101C, strain arx1, active compounds read low 0.964 | locus YDR137W, strain rgp1, active compounds read low 0.991 | locus YDR159W, strain sac3, active compounds read low 1.03 | locus YDR162C, strain NBP2, active compounds read low 1.01 | locus YDR195W, strain ref2 1.01 | locus YDR297W, strain sur2, active compounds read low 1 | locus YDR318W, strain mcm21, active compounds read low 0.997 | locus YDR334W, strain swr1, active compounds read low 0.991 | locus YDR335W, strain msn5, active compounds read low 0.996 | locus YDR388W, active compounds read low 0.979 | locus YDR392W, strain spt3, active compounds read low 0.908 | locus YDR502C, strain sam2, active compounds read low 0.967 | locus YEL003W, strain gim4, active compounds read low 0.987 | locus YEL037C, strain rad23, active compounds read low 0.992 | locus YEL061C, strain CIN8 (second series), active compounds read low 0.989 | locus YEL061C, strain CIN8, active compounds read low 1.01 | locus YER015W, strain faa2, active compounds read low 0.992 | locus YER016W, strain bim1, active compounds read low 0.985 | locus YER110C, active compounds read low 0.986 | locus YER111C, strain swi4, active compounds read low 1 | locus YER155C, strain BEM2 (second series), active compounds read low 1.01 | locus YER155C, strain BEM2, active compounds read low 0.997 | locus YER167W, strain BCK2, active compounds read low 1 | locus YFR010W, strain ubp6, active compounds read low 0.965 | locus YGL078C, strain dbp3, active compounds read low 0.971 | locus YGL086W, strain mad1, active compounds read low 0.964 | locus YGL167C, strain pmr1, active compounds read low 0.98 | locus YGL173C, strain kem1, active compounds read low 0.997 | locus YGL227W, strain vid30, active compounds read low 1 | locus YGL240W, strain doc1, active compounds read low 1 | locus YGL248W, strain PDE1, active compounds read low 1.02 | locus YGL253W, strain hxk2, active compounds read low 0.989 | locus YGR078C, strain PAC10, active compounds read low 1.01 | locus YGR135W, strain pre9, active compounds read low 1 | locus YGR229C, strain SMI1, active compounds read low 1 | locus YGR252W, strain gcn5, active compounds read low 0.924 | locus YHR013C, strain ard1, active compounds read low 0.958 | locus YHR027C, strain rpn1, active compounds read low 0.991 | locus YHR030C, strain SLT2, active compounds read low 1.01 and 0.995 | locus YHR079C, strain IRE1 (second series), active compounds read low 0.981 | locus YHR079C, strain IRE1, active compounds read low 0.986 | locus YHR094C, strain hxt1, active compounds read low 0.984 | locus YHR129C, strain ARP1, active compounds read low 1.01 | locus YHR142W, strain chs7, active compounds read low 0.975 | locus YHR200W, strain rpn10, active compounds read low 0.987 | locus YIL066C, strain RNR3, active compounds read low 1.01 | locus YIL073C, strain SPO22, active compounds read low 0.957 | locus YIL125W, strain kgd1, active compounds read low 0.968 | locus YIR030C, strain dcg1, active compounds read low 0.975 | locus YJL092W, strain hpr5, active compounds read low 0.991 | locus YJL095W, strain BCK1 (second series), active compounds read low 1.01 | locus YJL095W, strain BCK1, active compounds read low 1.01 and 1.06 | locus YJL115W, strain asf1, active compounds read low 0.976 | locus YJL129C, strain trk1, active compounds read low 0.982 | locus YJL134W, strain LCB3, active compounds read low 1.01 | locus YJL154C, strain vps35, active compounds read low 0.989 | locus YJL164C, strain tpk1, active compounds read low 0.963 | locus YJL166W, strain qcr8, active compounds read low 0.992 | locus YJL168C, strain set2, active compounds read low 0.989 | locus YJL187C, strain SWE1 (second series), active compounds read low 1 | locus YJL187C, strain SWE1, active compounds read low 0.981 | locus YJR043C, strain POL32, active compounds read low 0.986 | locus YJR066W, strain TOR1, active compounds read low 0.94 | locus YJR075W, strain HOC1, active compounds read low 1 | locus YKL009W, strain mrt4, active compounds read low 0.949 | locus YKL068W, active compounds read low 1 | locus YKL085W, strain MDH1 (second series), active compounds read low 0.994 | locus YKL085W, strain MDH1, active compounds read low 0.994 | locus YKL160W, strain elf1, active compounds read low 0.973 | locus YKR001C, strain vps1, active compounds read low 0.941 | locus YKR026C, strain gcn3, active compounds read low 1.01 | locus YKR091W, strain srl3, active compounds read low 0.989 | locus YLL001W, strain dnm1, active compounds read low 0.982 | locus YLL026W, active compounds read low 1 | locus YLL041C, strain sdh2, active compounds read low 1 | locus YLR027C, strain aat2, active compounds read low 0.995 | locus YLR039C, strain RIC1, active compounds read low 0.812 | locus YLR058C, strain SHM2, active compounds read low 1.01 | locus YLR102C, strain apc9, active compounds read low 0.977 | locus YLR113W, strain HOG1, active compounds read low 1.1 | locus YLR221C, strain rsa3, active compounds read low 1.01 | locus YLR258W, strain gsy2, active compounds read low 0.993 | locus YLR262C, strain YPT6 (second series), active compounds read low 0.975 | locus YLR262C, strain YPT6, active compounds read low 0.823 | locus YLR268W, strain sec22, active compounds read low 0.954 | locus YLR320W, strain mms22, active compounds read low 1 | locus YLR330W, strain CHS5, active compounds read low 1.01 | locus YLR342W, strain FKS1 (second series), active compounds read low 0.998 | locus YLR342W, strain FKS1, active compounds read low 0.991 | locus YLR357W, strain rsc2, active compounds read low 0.973 | locus YLR370C, strain arc18, active compounds read low 0.998 | locus YLR371W, strain rom2, active compounds read low 0.986 | locus YLR384C, strain iki3, active compounds read low 1.02 | locus YLR418C, strain cdc73, active compounds read low 0.917 | locus YML016C, strain PPZ1, active compounds read low 1.02 | locus YML032C, strain rad52, active compounds read low 0.989 | locus YML120C, strain ndi1, active compounds read low 0.983 | locus YML124C, strain tub3, active compounds read low 0.985 | locus YMR058W, strain fet3, active compounds read low 0.994 | locus YMR078C, strain ctf18, active compounds read low 0.986 | locus YMR125W, strain sto1, active compounds read low 0.965 | locus YMR129W, active compounds read low 0.988 | locus YMR205C, strain PFK2, active compounds read low 0.984 | locus YMR223W, strain ubp8, active compounds read low 1 | locus YMR231W, strain pep5, active compounds read low 0.999 | locus YMR263W, strain SAP30, active compounds read low 1.01 | locus YMR307W, strain GAS1, active compounds read low 0.949 | locus YNL067W, strain RPL9B, active compounds read low 1.01 | locus YNL071W, strain lat1, active compounds read low 0.993 | locus YNL153C, strain GIM3, active compounds read low 1.01 | locus YNL183C, strain NPR1, active compounds read low 1.01 | locus YNL209W, strain ssb2, active compounds read low 0.985 | locus YNL233W, strain BNI4, active compounds read low 0.996 | locus YNL248C, strain rpa49, active compounds read low 0.986 | locus YNL250W, strain rad50, active compounds read low 1 | locus YNL271C, strain bni1, active compounds read low 0.989 | locus YNL298W, strain CLA4, active compounds read low 0.977 | locus YNL307C, strain MCK1, active compounds read low 0.985 | locus YNL322C, strain KRE1 (second series), active compounds read low 1 | locus YNL322C, strain KRE1, active compounds read low 1.01 | locus YNR049C, strain mso1, active compounds read low 0.989 | locus YNR052C, strain pop2, active compounds read low 1.02 | locus YOL006C, strain TOP1, active compounds read low 0.974 | locus YOL012C, strain htz1 0.736 | locus YOL147C, strain pex11, active compounds read low 0.979 | locus YOR001W, strain rrp6, active compounds read low 1.01 | locus YOR061W, strain CKA2, active compounds read low 1.01 | locus YOR069W, strain VPS5, active compounds read low 1.01 | locus YOR070C, strain gyp1, active compounds read low 0.985 | locus YOR080W, strain dia2, active compounds read low 1 | locus YOR083W, strain WHI5, active compounds read low 0.967 | locus YOR106W, strain vam3, active compounds read low 0.924 | locus YOR136W, strain idh2, active compounds read low 0.974 | locus YOR144C, strain elg1, active compounds read low 0.979 | locus YOR184W, strain ser1, active compounds read low 0.979 | locus YOR231W, strain MKK1, active compounds read low 1.01 | locus YOR265W, strain rbl2, active compounds read low 1 | locus YOR270C, strain vph1, active compounds read low 0.979 | locus YOR290C, strain snf2, active compounds read low 0.944 | locus YOR316C, strain cot1, active compounds read low 0.982 | locus YPL051W, strain arl3, active compounds read low 0.982 | locus YPL055C, strain LGE1, active compounds read low 0.991 | locus YPL078C, strain atp4, active compounds read low 0.973 | locus YPL106C, strain sse1, active compounds read low 0.997 | locus YPL240C, strain hsp82, active compounds read low 0.986 | locus YPL241C, strain CIN2, active compounds read low 1 | locus YPL256C, strain CLN2, active compounds read low 1 | locus YPR119W, strain clb2, active compounds read low 0.978 | locus YPR141C, strain kar3, active compounds read low 0.994 | locus YPR163C, strain tif3, active compounds read low 0.99 | locus YPR167C, strain met16, active compounds read low 0.989 | strain wtn01, active compounds read low 0.961
